Laboratory results from PubChem BioAssay (Tox21).
Results filed as inconclusive are left out. Activity calls are given as the source filed them. Calls follow the shape of the dose curve; as a rule, active = well fitted cell-killing curve with a large enough effect in the repeat runs; inconclusive = weak or mixed curves, or effect the other way; inactive = no such curve, though single readings can be large or run the other way. Non-standard residues stand in square brackets, D forms with d. Residues, ends and D or L forms follow the SMILES beside them. *: point of attachment. Sta = CC(C)C[C@H](N)[C@@H](O)CC(=O)O; Isovaleryl = CC(C)CC(=O)*
% is scaled to controls: 0 for no effect and ±100 for the full control effect.

Assay: qHTS assay to identify small molecule antagonists of the progesterone receptor (PR) signaling pathway - cell viability counter screen (AID 1346798); also: nearly all actives have a fitted effect of over 50% in size
Settings: PR-UAS-bla HEK293T viability, CellTiter-Glo luminescence, 16 h; series mostly up to 92.4 µM
Text: National Center for Advancing Translational Sciences [NCATS]
NIH Chemical Genomics Center [NCGC]
U.S. Environmental Protection Agency [EPA]
National Institutes of Environmental Health Sciences [NIEHS]
National Toxicology Program [NTP]
U.S. Food and Drug Administration [FDA]
Progesterone receptor (PR), a nuclear hormone receptor, plays an important role in development, metabolic homeostasis and reproduction. It is activated by the steroid hormone progesterone. Endocrine disrupting chemicals (EDCs) and their interactions with steroid hormone receptors like PR causes disruption of normal endocrine function. To identify the compounds that inhibit PR signaling, a PR-UAS-bla GripTite cell line i.e. PR-UAS-bla HEK293T (Invitrogen, Carlsbad, CA, USA) containing a beta-lactamase reporter gene under the control of an UAS response element was used to screen Tox21 10K compound library. The cytotoxicity of the Tox21 compound library against the PR-bla cell line was tested in parallel by measuring the cell viability using CellTiter-Glo assay in the same wells.
Tox21 Assay Protocol Summary:
PR-UAS-bla HEK293T cells were dispensed at 3,000 cells/4 uL of assay medium containing 2% charcoal stripped FBS per well into black wall/clear-bottom 1536-well plates using a Multidrop Combi (ThermoFisher Scientific, Waltham, MA) dispenser. After the assay plates were incubated at a 37C and 5% CO2 for 4 hr, 23 nL of compounds dissolved in DMSO, positive controls or DMSO only was transferred to the assay plate by a Pintool station (Kalypsys, San Diego, CA), followed by addition of 1 uL of R5020 in assay medium using a Flying Reagent Dispenser (FRD, Aurora Discovery, San Diego, CA). The plates were incubated at 37C and 5% CO2 for 16 hr. Then 1 uL of LiveBLAzer B/G FRET substrate was added using a Flying Reagent Dispenser, the plates were incubated at room temperature for 2 hours, and fluorescence intensity was measured by an Envision plate reader (PerkinElmer, Shelton, CT). For cell viability readout that measures cytotoxicity, 4 uL/well of CellTiter-Glo reagent was added into the assay plates using a FRD. After 30 min incubation at room temperature, the luminescence intensity in the plates was measured using a ViewLux (PerkinElmer) plate reader.
For `CCCCC(O)/C=C(C)/C=C/C=C/C(=O)N1CCCC1=O` (stereo not given), the outcome was “inactive”.
With `CCCC(=O)OC` the outcome was “inactive”.
In the case of `NNC(=O)CCCCC(=O)NN`, the outcome was “inactive”.
For `CCN(CC)CC(=O)Oc1ccc(NC(C)=O)cc1`, the outcome was “inactive”.
In the case of `CN(C)CCc1c[nH]c2ccc(CS(=O)(=O)N3CCCC3)cc12`, the outcome was “inactive”.
With `Cc1ccc(S(=O)(=O)NC(=O)NN2CC3CCCC3C2)cc1` (stereo not given) the outcome was “inactive”.
With `CNC(C)=O` the outcome was “inactive”.
With `O=c1[nH]c(=O)c2cn[nH]c2[nH]1` the outcome was “inactive”.
With `Cc1ccc2cccnc2c1` the outcome was “inactive”.
With `CC(C)C[P+](C)(CC(C)C)CC(C)C` the outcome was “inactive”.
For `CC/C=C\CCCCCCCCCCOC(C)=O`, the outcome was “inactive”.
In the case of `C[C@@H]1CC[C@@]2(OC1)O[C@H]1C[C@H]3[C@@H]4CC[C@H]5C[C@@H](O)CC[C@]5(C)[C@H]4CC(=O)[C@]3(C)[C@H]1[C@@H]2C`, the activity change, negative = cytotoxicity was 12.3% [at 8.39 µM] (inactive).
In the case of `C=CCOC(=O)CCCCCCCC`, the outcome was “inactive”.
In the case of `O=C1c2ccccc2C(=O)N1CO`, the outcome was “inactive”.
In the case of `C=CC(=O)OCCOCCOCC`, the outcome was “inactive”.
With `CCCCCC(=O)CC` the outcome was “inactive”.
In the case of `C=C(C)C(=O)OCCOC1CC2CC1C1C=CCC21` (stereo not given), the outcome was “inactive”.
With `CC(C)CC(=O)N[C@H](C(=O)N[C@H](C(=O)N[C@@H](CC(C)C)[C@@H](O)CC(=O)N[C@@H](C)C(=O)N[C@@H](CC(C)C)[C@@H](O)CC(=O)O)C(C)C)C(C)C` (Isovaleryl-VV[Sta]A[Sta]-OH) the outcome was “inactive”.
With `COC(=O)/C=C(\C)CCC=C(C)C` the outcome was “inactive”.
In the case of `CC(=O)Nc1ccc(S(=O)(=O)Nc2cc(C)on2)cc1`, the outcome was “inactive”.
With `BrCCOc1ccccc1` the outcome was “inactive”.
With `COC(=O)c1ccccc1Cl` the outcome was “inactive”.
With `CC1(C)CC(N)CC(C)(C)N1` the outcome was “inactive”.
For `COc1cc(NS(=O)(=O)c2ccc(N)cc2)ncn1`, the outcome was “inactive”.
With `CC(=O)c1c(C)cc(C(C)(C)C)cc1C` the outcome was “inactive”.
For `CCc1ccc(CC)cc1`, the outcome was “inactive”.
In the case of `CCCCCCCCCCCBr`, the outcome was “inactive”.
With `Nc1nc(Cl)cc(Cl)n1` the outcome was “inactive”.
For `COc1ccc(Cl)cc1C`, the outcome was “inactive”.
In the case of `CCN1CCN(C(=O)N[C@@H](C(=O)N[C@@H]2C(=O)N3[C@@H]2SC(C)(C)[C@H]3C(=O)O)c2ccccc2)C(=O)C1=O`, the outcome was “inactive”.
With `CC(C)c1cc(C(C)C)cc(C(C)C)c1` the outcome was “inactive”.
In the case of `CCOC(=O)CC`, the outcome was “inactive”.
In the case of `CC(=O)SC[C@@H](C)C(=O)N1CCC[C@H]1C(=O)N[C@@H](Cc1ccccc1)C(=O)O`, the outcome was “inactive”.
In the case of `CC[N+](C)(CC)CC`, the outcome was “inactive”.
In the case of `C[C@@H](CN1CC(=O)NC(=O)C1)N1CC(=O)NC(=O)C1`, the outcome was “inactive”.
With `CCC(=O)OCCOc1ccccc1` the outcome was “inactive”.
For `CC(C)OC(=O)C(C(=O)OC(C)C)=C1SC=CS1`, the outcome was “inactive”.
With `Nc1ccc(C(=O)NCC(=O)O)cc1` the outcome was “inactive”.
In the case of `N#CC1(N)CCCCC1`, the outcome was “inactive”.
In the case of `OCCC(F)(F)C(F)(F)C(F)(F)C(F)(F)C(F)(F)C(F)(F)F`, the outcome was “inactive”.
